Screening data as filed in PubChem.
PKM2 act: qHTS Assay for Activators of Human Muscle isoform 2 Pyruvate Kinase; Pyruvate kinase PKM (Homo sapiens), P14618; purified PKM2, Kinase-Glo ATP luminescence, activation; response scale: 0% is enzyme alone, no compound; Potency, µM (series often up to 57.5 µM), hits mostly activators; actives 0.34% (n = 260,000); note: nearly all actives have a fitted effect of over 55% in size
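Purified hPK-M2 (>95% pure) converted ADP (0.1 mM final) to ATP with 0.5 mM PEP in 50 mM imidazole pH7.2, KCl, MgCl2, Tween 20, BSA; 1 h at room temperature. ATP detected by Kinase-Glo luminescence.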
Rango dissoc inh: qHTS Assay for Inhibitors of RanGTP induced Rango (Ran-regulated importin-beta cargo) - Importin beta complex dissociation; Snurportin-1 (Homo sapiens) + GTP-binding nuclear protein Ran (Homo sapiens) + Importin …; Biochemical FRET Rango-importin beta, RanGTP-induced dissociation; Potency, µM (series often up to 46.1 µM); actives 0.071% (n = 340,000); calls by dose curve; note: nearly all actives have a fitted effect of over 45% in size
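Rango (0.1 uM)–importin beta (0.25 uM) complex; RanGTP-RCC1 trigger; 45 min RT; CFP/YFP FRET read.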
Tb PGK inh: qHTS Assay to Find Inhibitors of Phosphoglycerate Kinase; Potency, µM (series often up to 57.5 µM), hits mostly inhibitors; PGK/GAPDH coupled, Kinase-Glo luminescence, 60 min; actives 0.043% (n = 380,000); AID 602233, 2012; note: nearly all actives have a fitted effect of over 60% in size
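Luminescent ATP detection (Kinase-Glo Plus) follows a 60-minute room-temperature incubation, with wells lacking PGK as controls. Buffer: 100 mM TEA (pH 7.6), 5 mM MgCl2, 0.01% Tween-20. Coupling enzyme GAPDH (100 nM final) supplies unstable 1,3-BPG in-well.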
ELG1 repair inh: qHTS screen for small molecules that inhibit ELG1-dependent DNA repair in human embryonic kidney (HEK293T) cells expressing luciferase-tagged ELG1; HEK293T ELG1-luciferase reporter, luminescence, 16 h; DNA damage induced by 5-fluorouridine; Potency, µM (doses to about 46.1 µM), most hits filed as inhibitors; actives 2.3% (n = 330,000); AID 504467, 2011; note: nearly all actives have a fitted effect of over 55% in size
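Step one: seed 2,000 cells per well. Step two: pin-transfer compound or DMSO alongside 5-fluorouridine. Step three: incubate 16 hr, 37 °C, 5% CO2. Step four: add ONE-Glo, wait 30 min, read luminescence.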
Tb PFK inh: qHTS Assay to Find Inhibitors of T. brucei phosphofructokinase | ATP-dependent 6-phosphofructokinase (Trypanosoma brucei brucei), O15648 | T. brucei PFK, ADP-Glo luminescence | Potency, µM (series often up to 57.5 µM), most hits filed as inhibitors | actives 0.17% (n = 330,000) | AID 485367, 2010; note: nearly all actives have a fitted effect of over 60% in size
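PFK 1.25 nM, F6P 0.5 mM, ATP 0.1 mM, 0.1 M TEA pH 8.0, 5 mM MgCl2, 0.01% Tween20, 0.1% BSA; 45 min RT. ADP-Glo readout. qHTS titration up to 57 uM; curves fitted, compounds curve-classed.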
Rango complex inh: qHTS Assay for Inhibitors of Rango (Ran-regulated importin-beta cargo) - Importin beta complex formation; Importin subunit beta-1 (Homo sapiens), Q14974; Rango CFP/YFP FRET sensor + importin beta, 45 min; Potency, µM (series often up to 92.2 µM); actives 0.031% (n = 340,000); calls by dose curve; note: nearly all actives have a fitted effect of over 15% in size
Target sequence (Q14974 whole entry, looked up): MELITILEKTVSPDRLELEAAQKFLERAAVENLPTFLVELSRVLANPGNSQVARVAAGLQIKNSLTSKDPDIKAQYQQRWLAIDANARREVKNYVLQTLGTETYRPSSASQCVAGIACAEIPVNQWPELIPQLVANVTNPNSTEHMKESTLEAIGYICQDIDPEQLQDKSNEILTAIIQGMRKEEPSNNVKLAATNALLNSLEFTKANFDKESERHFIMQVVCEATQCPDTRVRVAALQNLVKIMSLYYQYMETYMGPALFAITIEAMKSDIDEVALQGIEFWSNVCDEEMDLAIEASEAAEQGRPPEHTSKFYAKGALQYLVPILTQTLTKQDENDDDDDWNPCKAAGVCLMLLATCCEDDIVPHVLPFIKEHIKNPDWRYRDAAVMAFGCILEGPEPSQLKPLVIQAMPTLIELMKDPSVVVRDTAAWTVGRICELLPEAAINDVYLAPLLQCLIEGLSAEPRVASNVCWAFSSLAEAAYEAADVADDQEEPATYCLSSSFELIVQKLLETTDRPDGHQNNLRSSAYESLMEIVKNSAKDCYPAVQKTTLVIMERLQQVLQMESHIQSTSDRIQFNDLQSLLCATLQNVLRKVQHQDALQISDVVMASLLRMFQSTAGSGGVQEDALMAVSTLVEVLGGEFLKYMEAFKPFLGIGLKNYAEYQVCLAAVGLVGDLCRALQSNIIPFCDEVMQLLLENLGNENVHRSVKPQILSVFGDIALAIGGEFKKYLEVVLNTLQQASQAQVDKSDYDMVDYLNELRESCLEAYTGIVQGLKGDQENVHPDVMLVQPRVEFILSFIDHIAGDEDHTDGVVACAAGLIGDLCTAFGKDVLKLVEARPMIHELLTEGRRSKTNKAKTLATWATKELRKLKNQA
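Inhibition scored from the CFP 486 nm/YFP 530 nm FRET ratio 45 min after adding 0.125 microM importin beta to 50 nM Rango biosensor preincubated 5 min with compound (room temperature, PBS with DTT, Tween-20, BSA). No-importin wells as positive control.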
ELG1 FLuc counter: qHTS screen for small molecules that inhibit ELG1-dependent DNA repair: Hit Confirmation in Cell-Based Luciferin Assay; shares compounds with ELG1 repair inh; cell-free firefly luciferase luminescence counter-screen, ViewLux; Potency, µM (doses to about 46.1 µM), most hits filed as inhibitors; AID 624247, 2012; actives 3% (n = 350)
ELG1 Luc conf: HTS assay for small molecules that inhibit ELG1-dependent DNA repair in human embryonic kidney (HEK293T) cells expressing luciferase-tagged ELG1: Hit Confirmation. actives 68% (n = 670). Potency, µM (highest dose often 46.1 µM), hits mostly inhibitors. HEK293T ELG1-luciferase levels, luminescence; cells co-treated with 5-fluorouridine. shares compounds with ELG1 repair inh; note: nearly all actives have a fitted effect of over 55% in size
ELG1-Luc MMS: confirmation of human ELG1 repair inhibitors, MMS stimulated. shares compounds with ELG1 repair inh. HEK293T luciferase-tagged ELG1 level, MMS stimulated. Potency, µM (series often up to 46.1 µM), usual class: inhibitors. actives 53% (n = 670). AID 624249; note: nearly all actives have a fitted effect of over 60% in size
ELG1 5FU viab: qHTS screen for small molecules that inhibit ELG1-dependent DNA repair: Hit Confirmation with 5FU Viability; 670 tested, under 10 active; Potency, µM (highest dose often 46.1 µM), hits mostly cytotoxic; cell viability with 5-FU, ELG1-dependent repair; AID 624250, 2012; shares compounds with ELG1 repair inh;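 note: ELG1-luc HEK293T cells cotreated with 5-fluorouridine at 10 µM final; viability measured 16 h after compound addition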
ELG1 MMS viab: qHTS screen for small molecules that inhibit ELG1-dependent DNA repair: Hit Confirmation with MMS Viability; shares compounds with ELG1 repair inh; Cell viability with MMS, ELG1-dependent DNA repair; Potency, µM (doses to about 46.1 µM), hits mostly cytotoxic; actives 33% (n = 670); AID 624251, 2012;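 note: ELG1-luc HEK293T cells co-treated with 10 µM MMS; viability read 16 h after compound addition; nearly all actives have a fitted effect of over 60% in size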
ELG1 unstim viab: qHTS screen for small molecules that inhibit ELG1-dependent DNA repair: Hit Confirmation with Unstimulated Viability Assay; shares compounds with ELG1 repair inh; cell viability counter-screen, unstimulated, luminescence; Potency, µM (series often up to 45.9 µM), most hits filed as cytotoxic; actives 8% (n = 900);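 note: compound exposure lasted 16 hours before reading; nearly all actives have a fitted effect of over 55% in size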
FLuc enzyme: qHTS screen for small molecules that inhibit ELG1-dependent DNA repair: Hit Confirmation in Biochemical Luciferin Assay; actives 10% (n = 350); AID 624253, 2012; shares compounds with ELG1 repair inh; Potency, µM (highest dose often 57.5 µM), actives largely listed as inhibitors; purified firefly luciferase, luminescence counter-screen
A number is an active result; . = inactive; ? = inconclusive; / = not tested or not shown; [ ] = another dose, or the depositor's remark. In the library only some 2.4% were active in any assay of this set; here they are far more common. Unless noted, calls come from the whole dose curve; as a rule, active = well fitted curve in the direction sought with a large enough effect; inconclusive = small, poorly fitted or top-dose-only effect, or another doubt; inactive = no such curve, though single readings can be large; an effect the other way counts as inactive or inconclusive.

SMILES	PKM2 act	Rango dissoc inh	Tb PGK inh	ELG1 repair inh	Tb PFK inh	Rango complex inh	ELG1 unstim viab	others
Cc1oc(-c2ccc(Cl)cc2)nc1CN1CCCC(C(=O)N2CCN(C(=O)c3ccco3)CC2)C1 (stereo not drawn)	.	.	.	4.1µM	.	.	?	ELG1 Luc conf=14µM;ELG1-Luc MMS=1.3µM;ELG1 5FU viab=.;ELG1 MMS viab=1.6µM
O=C(NCc1cccs1)c1cc(-c2ccccc2)on1	.	.	/	?	.	.	.	ELG1 FLuc counter=.;FLuc enzyme=?
CCCN(CCC)c1ncnc2nc[nH]c12	.	.	.	1.6µM	.	.	.	ELG1 Luc conf=4.4µM;ELG1-Luc MMS=?;ELG1 5FU viab=.;ELG1 MMS viab=.
Cc1cc(OCC(=O)N2CCN(c3ccccc3)CC2)c2c(C)c(C)c(=O)oc2c1	/	.	.	?	.	.	/
O=C(CSc1nnc(-c2ccc(O)cc2)o1)Nc1ccccc1	?	.	.	?	.	.	?	ELG1 FLuc counter=.;FLuc enzyme=?
COc1cc(C#Cc2c(-c3cncn3C)n(C)c3ccc(-c4ccc5cc[nH]c5c4)cc23)cc(OC)c1	/	.	.	?	.	.	/
COc1ccccc1NC(=O)CSc1nnc(-c2ccccc2)o1	.	.	.	?	.	.	?
O=C(CSc1nnc(Cc2ccccc2)o1)Nc1ccc(Br)cn1	.	.	.	.	.	.	.	ELG1 FLuc counter=.;FLuc enzyme=.
Cc1cc(S(=O)(=O)N2CCCOC2CNC(=O)C(=O)NCCCN2CCOCC2)ccc1F (stereo not drawn)	.	.	.	.	.	.	/
CCOc1ccc(S(=O)(=O)N2CCC(C(=O)NCc3ccco3)CC2)cc1	?	.	.	.	.	.	/
Cc1cc(C(=O)NCc2ccccc2)c2c(C)nn(-c3cccc(Cl)c3C)c2n1	/	/	.	/	/	/	/
O=C1OC(c2ccc(F)cc2)=N/C1=C\C=C/c1ccccc1	/	.	.	.	.	.	/
O=C1CC(N2CCN(c3ccccn3)CC2)C(=O)N1CC(c1ccccc1)c1ccccc1 (stereo not drawn)	.	.	.	4.1µM	.	.	?	ELG1 Luc conf=28µM;ELG1-Luc MMS=?;ELG1 5FU viab=.;ELG1 MMS viab=?
N#Cc1ccsc1NC(=O)CSc1nncs1	/	.	.	?	.	.	.
CC(NC(=O)CN1CCN(c2ccccc2F)CC1)c1ccccc1 (stereo not drawn)	.	.	.	.	.	.	/
COC(=O)c1ccccc1NC(=O)CN1CCc2ccccc2C1	.[11.5 µM]	.	.	.	.	.	/
CC1=Nc2cc(C(=O)N3CCCC3)ccc2Sc2c(C)ccc(C)c21	.	.	.	?	.	.	/
O=C(COc1ccccc1Cl)N1CCN(c2ccccn2)CC1	/	.	.	.	.	.	/
Cc1cccc(NC(=O)CSc2nc3ccccc3o2)c1	.	.	.	?	.	.	.	ELG1 FLuc counter=.;FLuc enzyme=.
CC1CCc2c(sc3nnn(Cc4ccccc4)c(=O)c23)C1 (stereo not drawn)	/	/	.	/	/	/	/
COc1ccccc1N1CCN(CC(=O)Nc2ccccc2C(=O)NC(C)c2ccccc2)CC1 (stereo not drawn)	/	.	.	2.91µM	.	.	?	ELG1 Luc conf=7.91µM;ELG1-Luc MMS=.;ELG1 5FU viab=?;ELG1 MMS viab=.
CCN(C(=O)COC(=O)c1oc2ccc(OC)cc2c1C)C1CCCCC1	/	.	.	.	.	?	/
